Assay results published in PubChem BioAssay (Tox21).
Values without a mark were called inactive. Records with an inconclusive call do not appear. Entries that show only a call come without a potency. Activity calls are given as the source filed them. Unless noted, calls come from the whole dose curve; as a rule, active = well fitted curve in the direction sought with a large enough effect in the repeat runs; inconclusive = weak or mixed curves; inactive = no such curve, though single readings can be large; an effect the other way counts as inactive or inconclusive.

How the values were obtained:
[1] = molecular target: Luciferin 4-monooxygenase (Photinus pyralis) (UniProt P08659); test: qHTS assay to identify small molecule inhibitors of firefly luciferase (AID 1224835); note: nearly all actives have a fitted effect of over 25% in size; note: potency is the fitted concentration of half-maximal effect
How it was run: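 Quantitative HTS format; KM concentrations of both substrates. Purified P. pyralis FLuc activity quantified from luminescence images.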

[2] = qHTS assay to identify small molecule agonists of the constitutive androstane receptor (CAR) signaling pathway - cell viability counter screen (AID 1224836); note: nearly all actives have a fitted effect of over 45% in size
How it was run: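 Cells were seeded and incubated 4 hrs. Compounds were added across 15 concentrations together with PK11195 at 0.75 uM final. Plates were incubated 23 hrs at 37 C. CellTiter-Fluor was added and fluorescence measured.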

[3] = qHTS assay to identify small molecule antagonists of the constitutive androstane receptor (CAR) signaling pathway - cell viability counter screen (AID 1224837); note: nearly all actives have a fitted effect of over 45% in size
How it was run: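 Cytotoxicity counter-screen: CellTiter-Fluor fluorescence after 23 h compound exposure (15-point qHTS) in double-stable HepG2-CYP2B6-hCAR cells, with 50 nM CITCO added.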

[4] = molecular target: Nuclear receptor subfamily 1 group I member 3 (Homo sapiens) (UniProt Q14994); test: qHTS assay to identify small molecule antagonists of the constitutive androstane receptor (CAR) signaling pathway (AID 1224838);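 note: HepG2 cells stably expressing hCAR with CYP2B6 luciferase reporter stimulated by CITCO; nearly all actives have a fitted effect of over 40% in size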
How it was run: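 Antagonism measured as luciferase signal (ONE-Glo, 30 min, room temperature) in CAR-stimulated cells: HepG2-CYP2B6-hCAR double-stable line exposed 24 hr at 37 C to compound in a 15-point series plus 50 nM CITCO.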

[5] = molecular target: Nuclear receptor subfamily 1 group I member 3 (Homo sapiens) (UniProt Q14994); test: qHTS assay to identify small molecule agonists of the constitutive androstane receptor (CAR) signaling pathway (AID 1224839);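 note: HepG2 cells stably carrying human CAR and a CYP2B6 luciferase reporter; nearly all actives have a fitted effect of over 15% in size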
How it was run: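 Cells were plated and incubated 4 hrs, then dosed with compounds at 15 concentrations. PK11195 was added to 0.75 uM final. After 24 hrs at 37 C, luciferase luminescence was measured.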

[6] = qHTS assay to identify small molecule antagonists of the estrogen related receptor signaling pathway with the pleiotropic PPARgamma coactivator (PGC) from Tox21 10K library - cell viability counter screen (AID 1224840; active = well fitted cell-killing curve with a large enough effect in the repeat runs, not every such curve was filed as active; note: nearly all actives have a fitted effect of over 40% in size)
How it was run: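 Counter-screen for cytotoxicity: after 17.5 h compound exposure at 37 C, CellTiter-Fluor reagent added to PGC/ERR cells for 30 min and fluorescence read. Cells were seeded at 2,000 per well 6 h before dosing.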

[7] = molecular target: Thyrotropin receptor (Homo sapiens) (UniProt P16473); test: qHTS assay to identify small molecule agonists of the thyroid stimulating hormone receptor (TSHR) signaling pathway (AID 1224843; calls by dose curve; note: nearly all actives have a fitted effect of over 45% in size)
How it was run: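 Using 15 concentrations per compound in triplicate, cAMP production was monitored in TSHR-HEK293 cells after 30 min compound incubation at RT; HTRF reagents followed, with fluorescence intensity recorded after 1 h.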

[8] = qHTS assay to identify small molecule agonists of the hypoxia (HIF-1) signaling pathway - cell viability counter screen (AID 1224844; calls by dose curve; note: nearly all actives have a fitted effect of over 50% in size)
How it was run: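 Cytotoxicity measured by CellTiter-Glo ATP luminescence in the wells also read for beta-lactamase signal. Cells were HRE-bla ME-180 (2,000/well, 0.5% dialyzed FBS), exposed to compounds for 17 h at 37C.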

[9] = qHTS assay to identify small molecule agonists of H2AX (AID 1224845; active = well fitted activation curve with a large enough effect in the signal ratio in the repeat runs, not every such curve was filed as active; the % refers to the signal ratio; note: potency is the fitted concentration of half-maximal effect)
How it was run: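 Wild-type CHO-K1 cells plated overnight, then exposed 3 hr at 37C to compounds at 15 concentrations (0.76% DMSO). Lysed, then HTRF anti-pH2AX(S139)-cryptate/anti-H2AX-d2 detection after 24 hr at room temperature; emissions 665 and 620 nm.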

[10] = qHTS RealTime-Glo MT Cell Viability Assay in HepG2 cells - 24 hour (AID 1224867); note: nearly all actives have a fitted effect of over 50% in size
How it was run: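 Viability was tracked continuously by NanoLuc luminescence from prosubstrate reduced by living HepG2 cells, at successive time points over 40 h of compound exposure. Cells with reagent were preincubated 5 h at 37 °C before compound addition.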

[11] = qHTS RealTime-Glo MT Cell Viability Assay in HEK293 cells - 32 hour (AID 1224868); note: nearly all actives have a fitted effect of over 50% in size; note: potency is the fitted concentration of half-maximal effect
How it was run: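 Viability tracked continuously by luminescence as live cells reduce a prosubstrate for NanoLuc; HEK293 cells preincubated 5 h, compound-treated at 37 C, and read at 0, 8, 16, 24, 32 and 40 h.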

[12] = A CellTox Green Cytotoxicity Assay to monitor cytotoxicity in HEK293 cells - 0 hour (AID 1224869); note: nearly all actives have a fitted effect of over 50% in size
How it was run: (§1)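 Fluorescence from a DNA-binding dye excluded by viable cells was measured repeatedly in the same HEK293 wells (600 cells/well) during continuous compound exposure at 37 C. Each assay gives one read point: 0, 8, 16, 24, 32 or 40 h.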

[13] = qHTS RealTime-Glo MT Cell Viability Assay in HepG2 cells - 40 hour (AID 1224870); note: nearly all actives have a fitted effect of over 50% in size
How it was run: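 HepG2 cells mixed with RealTime-Glo MT reagents (NanoLuc plus cell-permeant prosubstrate) were seeded at 600 cells/well, incubated 5 h at 37 C/5% CO2, then pinned with compounds in DMSO; nonlytic luminescence tracked viability during 40 h treatment.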

[14] = A CellTox Green Cytotoxicity Assay to monitor cytotoxicity in HEK293 cells - 40 hour (AID 1224871); note: nearly all actives have a fitted effect of over 45% in size; note: potency is the fitted concentration of half-maximal effect
How it was run: as §1

[15] = qHTS assay to identify small molecule agonists of the hypoxia (HIF-1) signaling pathway (AID 1224846; active = well fitted activation curve with a large enough effect in the signal ratio in the repeat runs, not every such curve was filed as active; the % refers to the signal ratio)
How it was run: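 Compounds added to ME-180 cells carrying hypoxia-response-element beta-lactamase reporter (0.5% dialyzed FBS, 5 h preplating), 17 h at 37C; agonist activity detected by CCF4-AM B/G FRET read-out.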

[16] = qHTS assay to identify small molecule agonists of H2AX - cell viability counter screen (AID 1224847; calls by dose curve; note: top concentration of the series differs between compounds; nearly all actives have a fitted effect of over 30% in size)
How it was run: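 Cytotoxicity counter screen in wild-type CHO-K1 cells: a 3 hr compound treatment at 37C across 15 concentrations, followed by CellTiter-Glo luminescence to gauge viable cells.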

[17] = qHTS assay to identify small molecule antagonists of the estrogen related receptor signaling pathway with the pleiotropic PPARgamma coactivator (PGC) from Tox21 10K library (AID 1224841; call rule not given here)
How it was run: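 Luminescence (One-Glo, 30 min at room temperature) after 18 h compound treatment at 37 C of PGC/ERR reporter cells plated at 2,000 cells/well and settled 6 h beforehand.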

[18] = qHTS assay to identify small molecule agonists of the estrogen related receptor signaling pathway with the pleiotropic PPARgamma coactivator (PGC) from Tox21 10K library (AID 1224842); note: nearly all actives have a fitted effect of over 15% in size; note: potency is the fitted concentration of half-maximal effect
How it was run: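 PGC/ERR reporter cells (NTP line) were seeded 2,000 per well, rested 6 h at 37 C/5% CO2, then pin-dosed with compounds in DMSO for 18 h at 37 C; luciferase read by One-Glo luminescence after 30 min at room temperature.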

[19] = qHTS assay to identify small molecule antagonists of the estrogen related receptor (ERR) signaling pathway from Tox21 library (AID 1224848); note: nearly all actives have a fitted effect of over 50% in size
How it was run: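 Tox21 10K compounds in DMSO tested for ERR pathway antagonism in NTP's ERR cell line; 18 h, 37 C exposure; ONE-Glo luminescence.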

[20] = qHTS assay to identify small molecule agonists of the estrogen related receptor (ERR) signaling pathway from Tox21 library (AID 1224849; calls by dose curve; note: nearly all actives have a fitted effect of over 15% in size); settings: ERR reporter cell line, ONE-Glo luciferase, 18 h; at 92.4 µM (top of the series) unless noted
How it was run: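 Luminescent agonist read-out (One-Glo, 30-minute room-temperature incubation) following 18-hour compound treatment at 37 C of the ERR cell line, which had been plated 6 hours before dosing.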

Sequence of Nuclear receptor subfamily 1 group I member 3 (Homo sapiens) (Q14994 whole entry, looked up): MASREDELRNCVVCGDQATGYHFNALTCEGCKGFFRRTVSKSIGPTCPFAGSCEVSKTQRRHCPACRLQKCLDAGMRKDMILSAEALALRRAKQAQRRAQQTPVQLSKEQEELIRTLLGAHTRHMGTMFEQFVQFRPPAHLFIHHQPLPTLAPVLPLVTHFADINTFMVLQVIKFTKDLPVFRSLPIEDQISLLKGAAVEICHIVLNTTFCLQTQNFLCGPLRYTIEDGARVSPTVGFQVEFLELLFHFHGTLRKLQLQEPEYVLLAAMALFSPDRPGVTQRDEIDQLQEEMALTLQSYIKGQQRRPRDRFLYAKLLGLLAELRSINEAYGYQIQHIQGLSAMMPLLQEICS
Sequence of Thyrotropin receptor (Homo sapiens) (P16473 whole entry, looked up): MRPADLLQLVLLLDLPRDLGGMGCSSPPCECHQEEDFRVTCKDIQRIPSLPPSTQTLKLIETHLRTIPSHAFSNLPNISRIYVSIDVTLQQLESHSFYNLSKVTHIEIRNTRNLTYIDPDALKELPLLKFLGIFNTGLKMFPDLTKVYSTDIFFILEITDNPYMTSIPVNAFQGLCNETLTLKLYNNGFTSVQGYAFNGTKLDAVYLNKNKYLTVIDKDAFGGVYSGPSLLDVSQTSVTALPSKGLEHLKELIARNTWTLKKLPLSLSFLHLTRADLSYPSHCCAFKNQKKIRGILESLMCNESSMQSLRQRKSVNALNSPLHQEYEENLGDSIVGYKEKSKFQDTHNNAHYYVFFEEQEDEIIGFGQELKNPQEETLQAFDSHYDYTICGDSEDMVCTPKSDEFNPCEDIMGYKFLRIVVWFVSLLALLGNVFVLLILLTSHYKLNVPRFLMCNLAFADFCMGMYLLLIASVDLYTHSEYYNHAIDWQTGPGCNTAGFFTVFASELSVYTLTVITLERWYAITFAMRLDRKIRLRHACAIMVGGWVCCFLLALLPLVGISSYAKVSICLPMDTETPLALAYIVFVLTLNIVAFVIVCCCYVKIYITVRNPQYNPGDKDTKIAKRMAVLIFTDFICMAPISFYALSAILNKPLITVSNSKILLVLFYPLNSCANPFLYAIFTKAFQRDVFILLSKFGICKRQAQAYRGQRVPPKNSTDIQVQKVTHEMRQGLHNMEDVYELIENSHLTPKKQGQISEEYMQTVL
Sequence of Luciferin 4-monooxygenase (Photinus pyralis) (P08659 whole entry, looked up): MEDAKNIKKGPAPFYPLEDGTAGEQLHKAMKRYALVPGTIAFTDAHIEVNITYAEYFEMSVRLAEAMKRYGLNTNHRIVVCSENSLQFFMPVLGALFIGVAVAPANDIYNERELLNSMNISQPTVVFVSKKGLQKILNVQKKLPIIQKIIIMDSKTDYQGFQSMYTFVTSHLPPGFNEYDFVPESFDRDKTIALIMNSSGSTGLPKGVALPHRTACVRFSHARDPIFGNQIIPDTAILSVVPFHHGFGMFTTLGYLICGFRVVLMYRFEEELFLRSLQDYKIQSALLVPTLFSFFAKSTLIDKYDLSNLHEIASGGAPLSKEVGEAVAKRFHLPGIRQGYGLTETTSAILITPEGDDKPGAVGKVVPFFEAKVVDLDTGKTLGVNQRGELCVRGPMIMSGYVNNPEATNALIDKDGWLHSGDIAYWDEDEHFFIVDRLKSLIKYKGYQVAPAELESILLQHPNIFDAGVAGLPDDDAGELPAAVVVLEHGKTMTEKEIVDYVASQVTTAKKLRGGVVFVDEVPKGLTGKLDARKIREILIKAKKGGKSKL

Row | SMILES | Potency [1] | Potency [2] | Potency [3] | Potency [4] | Potency [5] | Potency [6] | Potency [7] | Potency [8] | Potency [9] | Potency [10] | Potency [11] | Potency [12] | Potency [13] | Potency [14] | outcome [15] | Potency [16] | Potency [17] | Potency [18] | Potency [19] | activity change, positive = activation [20]
1 | CCN[C@H]1CN(CCCOC)S(=O)(=O)c2sc(S(N)(=O)=O)cc21 | inactive | inactive | inactive | inactive | inactive | inactive | inactive | inactive | inactive | inactive | inactive | inactive | inactive | inactive |  |  |  |  |  | 
2 | CC(=O)O[C@H]1CC[C@@]2(C)C(=CC[C@@H]3[C@@H]2CC[C@]2(C)C(C(C)=O)=CC[C@@H]32)C1 | inactive | inactive | inactive | inactive | inactive | inactive | inactive | inactive | inactive | inactive |  | inactive | inactive | inactive | inactive |  |  |  |  | 
3 | CC(=O)N(CC(O)CN(C(C)=O)c1c(I)c(C(=O)NCC(O)CO)c(I)c(C(=O)NCC(O)CO)c1I)c1c(I)c(C(=O)NCC(O)CO)c(I)c(C(=O)NCC(O)CO)c1I (stereo unspecified) | inactive | inactive | inactive | inactive | inactive | inactive | inactive | inactive | inactive | inactive | inactive | inactive | inactive | inactive |  |  |  |  |  | 
4 | Oc1ccccc1C=NCc1ccccc1 | 34.7 µM (active) | inactive | inactive | inactive |  | inactive | inactive | inactive | inactive | inactive | inactive | inactive | inactive | inactive | inactive |  |  |  |  | 
5 | CC(C)C(=O)OCC(C)(C)C(O)C(C)C (stereo unspecified) | inactive | inactive | inactive |  |  | inactive | inactive | inactive | inactive | inactive | inactive | inactive |  | inactive | inactive | inactive |  |  |  | 
6 | CC(=O)OC1C2(C)CCC(C2)C1(C)C (stereo unspecified) | inactive | inactive | inactive |  |  | inactive | inactive | inactive | inactive | inactive | inactive | inactive | inactive | inactive | inactive | inactive | inactive | inactive | inactive | -1.44%
7 | Cc1nnc(SCC2=C(C(=O)O)N3C(=O)[C@@H](NC(=O)Cn4cnnn4)[C@H]3SC2)s1 | inactive | inactive | inactive |  |  | inactive | inactive | inactive | inactive | inactive | inactive | inactive | inactive | inactive |  | inactive |  |  |  | 
8 | COc1ccc(Nc2ccc(OC)cc2)cc1 | 20.4 µM (active) | inactive | inactive | inactive |  | inactive |  |  |  | inactive | 25 µM (active) | inactive | inactive | inactive |  |  |  | 27.8 µM (active) | inactive | 38% (active)
9 | CC(=O)N[C@@H](CC(C)C)C(=O)O | inactive | inactive | inactive | inactive |  | inactive |  | inactive | inactive | inactive | inactive | inactive |  | inactive | inactive | inactive | inactive | inactive | inactive | -0.851% [at 42.5 µM]
10 | CCN(CC)CC1CCCCN1CC(=O)N1c2ccccc2C(=O)Nc2cccnc21 (stereo unspecified) | inactive | inactive | inactive |  |  | inactive | inactive | inactive | inactive | inactive | inactive | inactive | inactive | inactive | inactive | inactive | inactive | inactive | inactive | 8.53% [at 42.5 µM]
11 | CC(C)=CCC[C@](C)(O)[C@@H]1CC=C(C)CC1 | inactive | inactive | inactive | inactive |  | inactive | inactive | inactive | inactive | inactive | inactive | inactive |  | 49 µM (active) | inactive |  |  |  |  | 
12 | O=C(O)[C@@H](O)[C@H](O)[C@H](O)[C@@H](O)C(=O)O | inactive | inactive | inactive |  |  | inactive | inactive | inactive | inactive | inactive | inactive | inactive | inactive | inactive | inactive | inactive | inactive | inactive | inactive | 4.4% [at 42.5 µM]
13 | CCCCCCCCCCCCCCCCOP(=O)([O-])OCC[N+](C)(C)C | inactive | inactive | inactive |  | inactive | inactive | inactive | inactive | inactive | inactive | inactive | inactive | inactive | inactive | inactive | inactive | inactive | inactive | inactive | 
14 | COC(=O)N[C@H](C(=O)N[C@@H](Cc1ccccc1)[C@@H](O)CN(Cc1ccc(-c2ccccn2)cc1)NC(=O)[C@@H](NC(=O)OC)C(C)(C)C)C(C)(C)C | inactive | inactive | inactive |  | inactive | inactive | inactive |  | 24.7 µM (active) | inactive | inactive | inactive |  | inactive | inactive | inactive |  |  |  | 
15 | CC1=C(CC(=O)O)c2cc(F)ccc2/C1=C\c1ccc(S(C)(=O)=O)cc1 | inactive | inactive | inactive | inactive |  | inactive |  | inactive | inactive | inactive | inactive | inactive | inactive | inactive |  |  | inactive | inactive | inactive | 5.91% [at 42.5 µM]
